Results filed as inconclusive are left out. Active and inactive are the calls of the source. Unless noted, the call rests on the fitted dose curve.

A short description of assay [1]: qHTS for Inhibitors of the Functional Ribonucleoprotein Complex (vRNP) of Lassa (LASV) Arenavirus: Viability assay - alamar blue signal for LASV Primary Screen (AID 1347083; calls by dose curve; tested in HEK293 reporter line; further: nearly all actives have a fitted effect of over 80% in size; further: potency means the concentration at half of the fitted maximal effect). In general terms: In qHTS, concentration-response curves come from the screen itself.
Assay [2] in a line: qHTS for Inhibitors of the Functional Ribonucleoprotein Complex (vRNP) of Lymphocytic Choriomeningitis Arenaviruses (LCMV): Viability assay - alamar blue signal for LCMV Primary Screen (AID 1347085; calls by dose curve; tested in HEK293 reporter line; further: nearly all actives have a fitted effect of over 80% in size; further: potency means the concentration at half of the fitted maximal effect).
A short description of assay [3]: Cytotoxicity counterscreen for inhibitors of SARS-CoV-2 cell entry (AID 1645845). Further: nearly all actives have a fitted effect of over 50% in size. Further: potency means the concentration at half of the fitted maximal effect. The method, boiled down:
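Counterscreen run in the same HEK293-ACE2 line as the pseudotyped-particle entry assay, without particles. Viability after 48 h at 37 C was read as ATP luminescence, scaled between cell-containing and cell-free wells.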
In general terms: Counterscreens check selectivity or assay interference.

Assay [4] can be described thus: Primary qHTS to identify inhibitors of SARS-CoV-2 cell entry (AID 1645846). Further: nearly all actives have a fitted effect of over 45% in size. Further: potency means the concentration at half of the fitted maximal effect. The conditions noted are these: activity change, negative = inhibition: at 57.1 µM (top of the series) unless noted. The gist of the method: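 Luminescence readout (Bright-Glo luciferase) 48 h after pseudoparticle addition. HEK293-ACE2 cells, 1500/well; compound pre-incubation 1 h; Normalized to spike PP and bald PP.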

The nature of assay [5]: Inducers of the Endoplasmic Reticulum Stress Response (ERSR) in human glioma: Validation (AID 504836; active means well fitted curve in the direction sought with a large enough effect; an effect the other way counts as inactive or inconclusive; further: 0% is about no effect). The method, boiled down: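 Stably transfected U87-MG glioma cells carrying a GRP78-based luciferase sensor; 16 h compound incubation. Luminescence end-point read 10 min after Bright-Glo addition at room temperature.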
A short description of assay [6]: Primary qHTS for Huh7 cytotoxicity: counterscreen for inhibitors of MERS-S pseudotyped particle cell entry (AID 1479147). To be noted: outcome: dose series up to 57.1 µM unless noted.
A short description of assay [7]: Primary qHTS for Vero E6 cytotoxicity: counterscreen for inhibitors of SARS-S pseudo-typed particle cell entry (AID 1479150). To be noted: outcome: dose series up to 57.1 µM unless noted.
The nature of assay [8]: Confirmatory qHTS to identify inhibitors of SARS-CoV-2 cell entry (AID 1645844). Further: potency means the concentration at half of the fitted maximal effect; nearly all actives have a fitted effect of over 45% in size. The method, boiled down: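 HEK293-ACE2, overnight seeding; cpd 1 h, 37C/5% CO2; + SARS-CoV-2-S MLV PP (Wuhan-Hu-1, ΔC19); 48 h; Bright-Glo luminescence. Data normalised to S PP and bald PP wells.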
Assay [9] can be described thus: Validation screen for inhibitors of Lassa infection (AID 463096). Further: on the % scale 0 is the no-effect control and ±100 the full control effect.
Assay [10] can be described thus: Primary qHTS for inhibitors of MERS-S pseudo-typed particle cell entry (AID 1479149). Further: nearly all actives have a fitted effect of over 60% in size. On activity change, negative = inhibition: on the % scale 0 is the no-effect control and ±100 the full control effect.
Assay [11] can be described thus: Confirmatory qHTS for VERO E6 Cytotoxicity Assay: Counterscreen for SARS-CoV-2 CPE Assay (AID 1508605). Further: nearly all actives have a fitted effect of over 60% in size. Further: potency means the concentration at half of the fitted maximal effect.
The nature of assay [12]: Confirmatory qHTS for activators (rescue) of SARS-CoV-2 Cytopathic Effect (CPE) (AID 1508606). Further: 0% is about no effect; nearly all actives have a fitted effect of over 70% in size.
Assay [13] concerns the target Alpha-galactosidase (Coffea arabica) (UniProt Q42656). Description: Counterscreen for Glucocerebrosidase Inhibitors: qHTS Assay for Coffee Bean alpha-Galactosidase at pH 4.5 (AID 957; active means well fitted curve in the direction sought with a large enough effect; an effect the other way counts as inactive or inconclusive;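 further: plate controls were enzyme alone for no effect and no enzyme for full effect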). The gist of the method:
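Fluorogenic qHTS at pH 4.5 (citrate buffer with Tween-20): 2 nM enzyme, 80 uM 4-MU-alpha-galactoside substrate, compound titrated 0.7 nM to 77 uM, 20 min room temperature. Glycine/NaOH stop; 4-MU read Ex 365/Em 440; Hill-equation AC50 against no-enzyme and enzyme controls.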

For assay [14] the target is unchanged. Description: Counterscreen for Glucocerebrosidase Inhibitors: qHTS Assay for Coffee Bean alpha-Galactosidase at pH 5.9 (AID 998; active means well fitted curve in the direction sought with a large enough effect; an effect the other way counts as inactive or inconclusive;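 further: plate controls were uninhibited enzyme for no effect and no-enzyme basal signal for full effect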). The gist of the method:
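Enzyme 2 nM + cpd (0.7 nM–77 uM titration) + 4-MU-alpha-Gal 80 uM, pH 5.9 citrate/Tween-20, RT 20 min, NaOH/glycine stop pH 10, fluor 365/440. Normalized to no-enzyme and full-activity controls; Hill-fit AC50.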

Assay [15] is described as follows: qHTS profiling of the MIPE4 collection as inhibitors of Plasmodium falciparum (3D7) proliferation (AID 743344; call rule not given here;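 further: scaled between DMSO vehicle wells and 0.29 µM artemisinin as full inhibition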). To be noted: P. falciparum 3D7 in erythrocytes, SYBR Green DNA fluorescence, 72 h; at 28.5 µM (top of the series) unless noted. The gist of the method:
(§1)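 Parasite DNA was quantified by SYBR Green I fluorescence (ex 485, em 535 nm) after overnight lysis in saponin/Triton buffer at room temperature. Cultures at 0.3% parasitemia and 2.5% hematocrit were first exposed to compound for 72 h at 37 C; signals were normalised to artemisinin (0.29 uM) and vehicle wells.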

A short description of assay [16]: qHTS profiling of the MIPE4 collection as inhibitors of Plasmodium falciparum (DD2) proliferation (AID 743345; call rule not given here). The conditions noted are these: P. falciparum Dd2 in erythrocytes, SYBR Green DNA, 72 h; at 28.5 µM (top of the series) unless noted. The gist of the method: as §1
Assay [17] in a line: qHTS profiling of the MIPE4 collection as inhibitors of Plasmodium falciparum (DD2) proliferation (Rep 2) (AID 743346; call rule not given here). The conditions noted are these: P. falciparum Dd2 in erythrocytes, SYBR Green DNA, 72 h; at 28.5 µM (top of the series) unless noted. The gist of the method: as §1
Assay [18] concerns the target Peroxisome proliferator-activated receptor delta (Homo sapiens) (UniProt Q03181). Briefly: qHTS assay for small molecule agonists of peroxisome proliferator-activated receptor delta signaling (AID 588534).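 Further: 0% = DMSO basal wells and 100% = positive control agonist at 10 µM.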 The gist of the method: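 Agonist-mode beta-lactamase reporter readout (CCF4 dye, 2 h at RT) after 18 h at 37 °C exposure to a titration; Hill-equation fitting gave EC50 and maximal response.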

Assay [19] can be described thus: VSVG counterscreen qHTS to identify inhibitors of SARS-CoV-2 cell entry (AID 1645847). Further: potency means the concentration at half of the fitted maximal effect; nearly all actives have a fitted effect of over 65% in size. The gist of the method: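 HEK293-ACE2 cells (Expi293F stably expressing human ACE2) were pretreated with compound for 1 h at 37 °C, then infected with MLV-based VSV-G pseudotyped particles for 48 h. Luciferase luminescence was normalized to VSV-G PP and bald PP wells.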
A short description of assay [20]: Primary qHTS for inhibitors of SARS-S pseudo-typed particle cell entry (AID 1479145). Further: nearly all actives have a fitted effect of over 45% in size.

Chain of Alpha-galactosidase (Coffea arabica) (Q42656 whole entry, looked up): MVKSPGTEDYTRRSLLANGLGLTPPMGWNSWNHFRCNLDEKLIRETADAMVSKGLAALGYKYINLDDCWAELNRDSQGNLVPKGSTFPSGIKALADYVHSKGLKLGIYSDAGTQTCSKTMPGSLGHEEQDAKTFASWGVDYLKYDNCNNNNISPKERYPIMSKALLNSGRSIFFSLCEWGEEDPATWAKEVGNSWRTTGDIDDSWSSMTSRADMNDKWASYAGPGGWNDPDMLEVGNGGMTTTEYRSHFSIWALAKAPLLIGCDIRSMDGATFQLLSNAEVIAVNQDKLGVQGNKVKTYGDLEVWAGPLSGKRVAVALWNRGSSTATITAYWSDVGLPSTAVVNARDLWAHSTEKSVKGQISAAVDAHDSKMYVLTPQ
Chain of Peroxisome proliferator-activated receptor delta (Homo sapiens) (Q03181 whole entry, looked up): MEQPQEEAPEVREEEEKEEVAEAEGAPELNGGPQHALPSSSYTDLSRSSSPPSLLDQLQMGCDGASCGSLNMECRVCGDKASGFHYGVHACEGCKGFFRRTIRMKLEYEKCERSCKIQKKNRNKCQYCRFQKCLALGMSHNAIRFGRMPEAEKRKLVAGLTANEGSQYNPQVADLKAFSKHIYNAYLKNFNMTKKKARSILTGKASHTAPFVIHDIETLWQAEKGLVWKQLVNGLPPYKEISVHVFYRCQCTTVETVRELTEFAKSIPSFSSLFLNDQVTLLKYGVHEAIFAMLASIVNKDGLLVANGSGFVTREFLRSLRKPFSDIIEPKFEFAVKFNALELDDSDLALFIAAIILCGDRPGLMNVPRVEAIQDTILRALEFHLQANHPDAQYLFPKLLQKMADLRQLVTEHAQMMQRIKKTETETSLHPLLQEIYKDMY

On to `O=C(Nc1cn[nH]c1-c1nc2ccc(CN3CCOCC3)cc2[nH]1)NC1CC1`, for which the Potency was 7690 nM (active) in [1], 1930 nM (active) in assay [2] and 15800 nM (active) in assay [3]. In addition, the activity change, negative = inhibition in assay [4] was -95.5%.

Take `CC(C)Oc1ccc(C(=O)N[C@H](CNC(=O)CN(C)C)Cc2ccc(-c3cn4cccc([C@H](C)O)c4n3)cc2)cc1Cl`: the Potency was 1930 nM (active) in assay [1] and 968 nM (active) in assay [2]. In addition, the Potency result in [3] is “inactive”.

In the case of `O=C(c1ccc(OCCCc2cnc[nH]2)cc1)C1CC1`, the result in [5] was inactive. Further, the Potency entry in assay [1] and in [2] was “inactive” in each case.

As for `COc1cc([C@@H]2c3cc4c(cc3[C@@H](O[C@@H]3O[C@@H]5CO[C@@H](C)O[C@@H]5[C@H](O)[C@@H]3O)[C@H]3COC(=O)[C@H]23)OCO4)cc(OC)c1O`, the Potency in assay [1] was 2170 nM (active); in assay [2], 2170 nM (active); in assay [8] it was 541 nM (active). Also, the result in assay [6] and in assay [7] was inactive.

Consider `Cc1cc(C(=O)NOCCO)c(Nc2ccc(I)cc2F)n(C)c1=O`, for which the values for the Potency in assay [1] and in assay [2] were 6850 nM (active) and 863 nM (active), respectively. Further, in [3], the Potency entry was “inactive”. Also, the activity change, negative = inhibition in [4] was -17.4%.

As for `CN1CCN2c3ccccc3Cc3ccccc3C2C1` (centres undefined), the Potency entry in assay [9], in assay [1], in [2], in assay [10] and in [3] was “inactive” throughout. Also, the molecule was classed as inactive in assay [5], in assay [6] and in assay [7].

With `c1cncc(CN2CCC(n3ncc4c(N5CCOCC5)nc(-c5ccc6[nH]ccc6c5)nc43)CC2)c1`, the values for the Potency in assay [1], in assay [2] and in [11] were 1220 nM (active), 2430 nM (active) and 2510 nM (active), respectively. For the same molecule, the Potency result in assay [12] was “inactive”.

As to `O=c1ccc2ccc(O)c(O)c2o1`, the outcome in assay [13] and in assay [14] was inactive. Further, the Potency entry in [1] and in [2] was “inactive” throughout.

As for `CC[C@H](CC[C@@H](C)[C@H]1CC[C@H]2[C@@H]3CC=C4C[C@@H](O)CC[C@]4(C)[C@@H]3CC[C@]12C)C(C)C`, in assay [15], the parasite growth, % of DMSO control is 94%. Moreover, the parasite growth remaining, % of DMSO control (lower = more inhibition) in assay [16] was found to be 101%. Also, the parasite growth, % of control (lower = inhibition) in assay [17] came to 179%. In addition, the Potency in assay [1] was 8630 nM (active); in assay [2], 2430 nM (active).

In the case of `NC(N)=NC(N)=NCCc1ccccc1`, the Potency result in assay [18], in [1], in assay [2] and in [3] was “inactive” in each case. Moreover, the activity change, negative = inhibition in assay [4] is -16.7%.

In the case of `CC(C)NC[C@@H](O)COc1cccc2ccccc12`, the molecule was called inactive in assay [14], in assay [6] and in assay [7]. The Potency entry in assay [9], in assay [1], in [2] and in assay [3] was “inactive” in each case. For the same molecule, the activity change, negative = inhibition in assay [4] was -4.9%.

`COc1cc(C(=O)NC2CCN(C)CC2)ccc1Nc1ncc2c(n1)N(C1CCCC1)CCC(=O)N2C(C)C`: the Potency is 27300 nM (active) in [1], 15300 nM (active) in assay [2] and 31600 nM (active) in [4].

`CN[C@@H](C)C(=O)N[C@H]1CN(C(=O)CC(C)C)CC[C@H]2CC[C@@H](C(=O)NC(c3ccccc3)c3ccccc3)N2C1=O`: the Potency in [1] is 3430 nM (active); in assay [2] it was 12200 nM (active). Moreover, in [3], the Potency entry was “inactive”.

As for `C[C@@]1(C(=O)Nc2ccc(F)nc2)CCCN1c1nc(Nc2cc(C3CC3)[nH]n2)c2cccn2n1`, the Potency is 6110 nM (active) in [1], 1370 nM (active) in [2], 171 nM (active) in assay [8] and 2710 nM (active) in assay [19]. In addition, the Potency result in assay [3] was “inactive”.

For `COc1cc2ncnc(Nc3cc(Br)c(O)c(Br)c3)c2cc1OC`, the Potency was 611 nM (active) in assay [1] and 54.4 nM (active) in assay [2]. The Potency entry in assay [3] is “inactive”. Moreover, the activity change, negative = inhibition in [4] was -28.4%.

Regarding `COc1ccc(F)c(F)c1C(=O)c1cnc(NC2CCN(S(C)(=O)=O)CC2)nc1N`, the Potency in assay [1] was 2730 nM (active); in [2], 6110 nM (active); in [8] it was 68.1 nM (active); in [19] it was 68.1 nM (active). Besides, in assay [4], the activity change, negative = inhibition was -92.2%.

Take `COc1cc(/C=C(\C#N)C(=O)Nc2nnc(C(F)(F)F)s2)ccc1OCc1ccc(C(F)(F)F)cc1C(F)(F)F`: the call in [5] was inactive. In addition, the Potency entry in assay [1], in assay [2], in [3] and in assay [4] was “inactive” each time.

For the molecule `N#Cc1c(NC(=O)c2cccc3ccccc23)sc2c1CCCC2`, the Potency in assay [1] was 769 nM (active); in assay [2], 1090 nM (active); in assay [8], 1080 nM (active); in assay [19], 764 nM (active). The activity change, negative = inhibition in [4] was -63.8%.

For `C[C@H](NCc1ccc(OCc2cccc(F)c2)cc1)C(N)=O`, the Potency in assay [1] is 21700 nM (active); in [2] it was 38500 nM (active). For the same molecule, the Potency result in assay [20], in assay [10], in [3] and in assay [4] was “inactive” throughout. The outcome in assay [6] and in [7] was inactive.

`CC(=O)OCC(=O)[C@@]12OC(C)(C)O[C@@H]1C[C@H]1[C@@H]3C[C@H](F)C4=CC(=O)C=C[C@]4(C)[C@@]3(F)[C@@H](O)C[C@@]12C`: the Potency result in assay [1], in [2], in assay [20], in assay [10], in assay [3] and in [4] was “inactive” in each case. In addition, the molecule was called inactive in assay [6] and in assay [7].

Regarding `COc1ccc(-c2nc(N3CCOCC3)c3sc(CN(C)c4ncc(C(=O)NO)cn4)cc3n2)cn1`, the Potency in assay [1] was 193 nM (active); in assay [2], 122 nM (active). In addition, in [4], the Potency entry was “inactive”.

As to `O=C(N[C@@H](c1ccccc1)[C@@H]1CCCCN1)c1cccc(C(F)(F)F)c1Cl`, the values for the Potency in assay [1] and in assay [2] were 24.3 nM (active) and 8.6 nM (active), respectively. Also, the Potency result in assay [11] and in assay [3] was “inactive” throughout.

With `CCN(CC)Cc1ccc2cc(COC(=O)Nc3ccc(C(=O)NO)cc3)ccc2c1`, the Potency is 15300 nM (active) in assay [1], 6850 nM (active) in assay [2] and 10000 nM (active) in assay [3].

The values above are taken from PubChem BioAssay (NCATS).
